# Reference: PubChem BioAssay
# Records with an inconclusive call do not appear. For part of these data: Entries with a potency or affinity are not part of this list. The source made the active and inactive calls. Rule as the data show it: active = fluorescence slope change above about 50%; inconclusive = mostly about 31% to 49%; inactive = weaker than that.
# Legend:
# [1] = target: ATP-dependent translocase ABCB1 (Homo sapiens) (UniProt P08183); test: P-glycoprotein substrate transport blockade – cell-based (AID 377); conditions: MDR1-expressing cells, fluorescent substrate accumulation slope; stronger effect = higher value; concentration not given here
# [2] = blockers of polyQ-driven CASP3 activation – cell-based (AID 1583); conditions: polyglutamine-induced caspase-3 activation, cell assay; stronger effect = higher value;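 tested at 10 µM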
# [3] = yeast 75Q aggregation reduction – 75Q-TubU reporter (AID 1593); conditions: Yeast 75Q polyglutamine aggregation reporter
# [4] = restoration of touch response, mutant HTT neurons – whole organism, C. elegans mechanosensory neurons, N-terminal huntingtin (AID 1599); conditions: C. elegans polyQ-huntingtin mechanosensory neurons, stronger effect = higher value
# [5] = blockers of cytochrome c efflux from mitochondria – biochemical, purified mitochondria (AID 1603); conditions: stronger effect = lower value;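 also: mouse liver mitochondria challenged with calcium chloride; signal normalized to the plate average as 100%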
# [6] = polyglutamine aggregate formation blockers (AID 1604); conditions: polyglutamine-induced protein aggregation inhibition assay; stronger effect = higher value; tested at 2.5 µM
# ATP-dependent translocase ABCB1 (Homo sapiens), sequence (P08183 whole entry, looked up): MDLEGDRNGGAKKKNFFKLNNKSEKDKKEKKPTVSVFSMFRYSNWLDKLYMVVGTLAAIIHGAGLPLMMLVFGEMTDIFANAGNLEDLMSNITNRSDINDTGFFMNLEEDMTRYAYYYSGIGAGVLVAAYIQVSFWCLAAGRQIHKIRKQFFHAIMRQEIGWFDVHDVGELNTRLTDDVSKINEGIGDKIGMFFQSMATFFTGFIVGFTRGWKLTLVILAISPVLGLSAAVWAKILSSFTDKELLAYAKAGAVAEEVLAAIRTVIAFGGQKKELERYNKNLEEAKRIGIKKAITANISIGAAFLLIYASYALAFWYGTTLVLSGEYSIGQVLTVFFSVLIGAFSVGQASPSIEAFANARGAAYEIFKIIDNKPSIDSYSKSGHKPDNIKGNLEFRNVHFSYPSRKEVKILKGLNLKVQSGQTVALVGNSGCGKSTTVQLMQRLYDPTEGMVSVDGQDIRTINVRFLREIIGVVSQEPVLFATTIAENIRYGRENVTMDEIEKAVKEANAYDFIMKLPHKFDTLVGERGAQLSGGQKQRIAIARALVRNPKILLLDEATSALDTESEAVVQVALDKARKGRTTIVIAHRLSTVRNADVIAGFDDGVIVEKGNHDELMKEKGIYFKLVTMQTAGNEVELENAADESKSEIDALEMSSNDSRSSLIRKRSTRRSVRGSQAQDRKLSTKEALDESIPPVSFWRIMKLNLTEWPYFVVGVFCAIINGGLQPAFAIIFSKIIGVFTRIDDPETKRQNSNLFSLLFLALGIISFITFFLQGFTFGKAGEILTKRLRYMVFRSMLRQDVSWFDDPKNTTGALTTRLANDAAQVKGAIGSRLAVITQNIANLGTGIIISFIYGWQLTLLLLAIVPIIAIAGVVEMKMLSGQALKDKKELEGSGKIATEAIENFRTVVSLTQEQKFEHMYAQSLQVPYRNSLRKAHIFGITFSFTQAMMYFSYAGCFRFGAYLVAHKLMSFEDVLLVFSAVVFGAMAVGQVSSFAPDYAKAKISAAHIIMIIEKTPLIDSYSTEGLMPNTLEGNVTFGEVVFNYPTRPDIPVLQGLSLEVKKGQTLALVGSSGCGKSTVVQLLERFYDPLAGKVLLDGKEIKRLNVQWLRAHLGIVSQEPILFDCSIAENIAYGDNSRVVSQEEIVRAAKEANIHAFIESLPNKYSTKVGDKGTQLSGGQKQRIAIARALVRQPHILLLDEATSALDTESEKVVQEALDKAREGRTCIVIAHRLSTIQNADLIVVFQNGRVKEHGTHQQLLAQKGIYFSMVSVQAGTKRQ
SMILES,fluorescence slope change [1],inhibition [2],score [3],rescue above control [4],cytochrome c release ratio [5],inhibition of aggregation [6]
CCN(CCCCOC(=O)c1ccc(OC)c(OC)c1)C(C)Cc1ccc(OC)cc1 (stereo not drawn),-44.1% (inactive),24.4%,1.51,1.7,0.92,65.1%
Cc1ncc([N+](=O)[O-])n1CCO,22.4% (inactive),-3.1%,1.16,22.1,0.97,58.7%
O=C1CC2(CCCC2)CC(=O)N1CCCCN1CCN(c2ncccn2)CC1,65.3% (active),-0.71%,1.18,1.91,1.06,48.3%
Clc1ccc(C(c2ccccc2Cl)C(Cl)Cl)cc1 (stereo not drawn),7.7% (inactive),21%,-3.35,0,3.7,72.2%
Cc1ccccc1N1C(=O)c2cc(S(N)(=O)=O)c(Cl)cc2NC1C (stereo not drawn),79.4% (active),19.1%,1.21,6.73,0.86,4.55%
Cc1nnc(SCC2=C(C(=O)O)N3C(=O)[C@@H](NC(=O)Cn4cnnn4)[C@H]3SC2)s1,-6.8% (inactive),0.61%,1.27,4.54,0.92,13.4%
Cc1ccc(C(=O)c2ccc(CC(=O)O)n2C)cc1,69.6% (active),3.78%,1.04,-3.75,1.04,23.8%
Cc1onc(-c2ccccc2Cl)c1C(=O)N[C@@H]1C(=O)N2[C@@H]1SC(C)(C)[C@@H]2C(=O)O,68% (active),-3.1%,1.4,1.76,1.27,77%
CCCC(C(=O)OCCN(CC)CC)(c1ccccc1)c1ccccc1,180% (active),-4.65%,1.32,-2.09,2.6,77%
CCCCC(CC)CN=C(N)NC(N)=NCCCCCCN=C(N)NC(N)=NCC(CC)CCCC (stereo not drawn),152% (active),–,-1.46,0,26.4,88%
CCCCC1(COC(=O)CCC(=O)O)C(=O)N(c2ccccc2)N(c2ccccc2)C1=O,4.7% (inactive),9.48%,1.11,9.03,1.09,57.1%
C[C@](N)(Cc1ccc(O)c(O)c1)C(=O)O,52.1% (active),10.4%,1.25,10.7,1.01,31.7%
CC1=NN(c2ccccc2)C(=O)C1,–,-19.6%,1.27,–,0.94,10.2%
Cc1cc(O)cc(C)c1Cl,–,0.93%,0.53,–,5.53,81.6%
CC(=O)Nc1ccc(OCC(O)CNC(C)C)cc1 (stereo not drawn),57.7% (active),19.6%,1,6.87,0.77,66.7%
O=C(Cn1ccnc1[N+](=O)[O-])NCCO,10% (inactive),-0.7%,1.21,-3.38,0.82,62.1%
CN1CCN(C2=Nc3ccccc3Oc3ccc(Cl)cc32)CC1,163% (active),–,–,–,–,–

SMILES,fluorescence slope change [1],inhibition [2],score [3],rescue above control [4],cytochrome c release ratio [5],inhibition of aggregation [6]
Nc1ncnc2c1ncn2[C@@H]1O[C@H](COP(=O)(O)O)[C@@H](O)[C@H]1O,73% (active),–,–,–,–,–
NC(N)=N/N=C/c1c(Cl)cccc1Cl,70.4% (active),–,–,–,–,–
COc1cc2nc(N3CCN(C(=O)C4COc5ccccc5O4)CC3)nc(N)c2cc1OC (stereo not drawn),75.1% (active),–,–,–,–,–
CCN(CCCc1ccccc1)CCCc1ccccc1,72.6% (active),–,–,–,–,–
CC(=O)[C@@]1(O)CC[C@H]2[C@@H]3C[C@H](C)C4=CC(=O)C=C[C@]4(C)[C@@]3(F)[C@@H](O)C[C@@]21C,10.7% (inactive),–,–,–,–,–
CCc1oc2ccccc2c1C(=O)c1cc(Br)c(O)c(Br)c1,56.7% (active),–,–,–,–,–
CC1CC(OC(=O)C(O)c2ccccc2)CC(C)(C)N1C (stereo not drawn),23.1% (inactive),–,–,–,–,–
CO[C@@]1(NC(=O)CSCC#N)C(=O)N2C(C(=O)O)=C(CSc3nnnn3C)CS[C@@H]21,20.3% (inactive),–,–,–,–,–
C[C@@H]1C[C@H]2[C@@H]3C[C@H](F)C4=CC(=O)C=C[C@]4(C)[C@@]3(F)[C@@H](O)C[C@]2(C)[C@@]1(O)C(=O)CO,57.3% (active),–,–,–,–,–
COC(=O)Nc1nc2ccc(C(=O)c3cccs3)cc2[nH]1,103% (active),–,–,–,–,–
C=CC(N)CCC(=O)O (stereo not drawn),52.2% (active),–,–,–,–,–
CCOC(=O)OC(C)OC(=O)[C@@H]1N2C(=O)[C@@H](NC(=O)[C@H](N)c3ccccc3)[C@H]2SC1(C)C (stereo partly drawn),97.9% (active),–,–,–,–,–
CN1C(C)(C)CCCC1(C)C,17% (inactive),–,–,–,–,–
CCOC(=O)n1ccn(C)c1=S,99.3% (active),–,–,–,–,–
Cc1ccc(S(=O)(=O)NC(=O)NN2CC3CCCC3C2)cc1 (stereo not drawn),10.5% (inactive),–,–,–,–,–
CC1(C)O[C@@H]2C[C@H]3[C@@H]4CCC5=CC(=O)CC[C@]5(C)[C@@]4(F)[C@@H](O)C[C@]3(C)[C@]2(C(=O)CCl)O1,26.3% (inactive),–,–,–,–,–
